PubChem BioAssay (NCATS)
Results filed as inconclusive are left out. Calls of active or inactive are those of the source. Unless noted, calls follow the shape of the dose curve; as a rule, active = well fitted curve in the direction sought with a large enough effect; inconclusive = small, poorly fitted or top-dose-only effect, or another doubt; inactive = no such curve, though single readings can be large; an effect the other way counts as inactive or inconclusive.

Legend:
[1] = target: Aldehyde dehydrogenase, mitochondrial (Homo sapiens) (UniProt P05091); experiment: qHTS for Inhibitors of the Aldehyde Dehydrogenase Family (ALDH2) Confirmatory screens (AID 2061303; active = well fitted inhibition curve with a large enough effect; title and protocol of this record describe different tests; also: nearly all actives have a fitted effect of over 45% in size; also: potency is read from the fitted curve at half-maximal effect)
[2] = qHTS for Inhibitors of the Aldehyde Dehydrogenase Family (ALDH1A2, ALDH1A3, ALDH2, ALDH3A1) (AID 2061307); also: nearly all actives have a fitted effect of over 50% in size; as to Potency: test system not described further here; potency is read from the fitted curve at half-maximal effect
[3] = target: Aldehyde dehydrogenase, mitochondrial (Homo sapiens) (UniProt P05091); experiment: qHTS for Inhibitors of the Aldehyde Dehydrogenase Family (ALDH2) Primary screen (AID 2061308); also: nearly all actives have a fitted effect of over 55% in size; also: potency is read from the fitted curve at half-maximal effect
[4] = target: Retinal dehydrogenase 2 (Homo sapiens) (UniProt O94788); experiment: qHTS for Inhibitors of the Aldehyde Dehydrogenase Family (ALDH1A2) Confirmation screens (AID 2061314); also: nearly all actives have a fitted effect of over 65% in size; also: potency is read from the fitted curve at half-maximal effect
[5] = target: Retinaldehyde dehydrogenase 3 (Homo sapiens) (UniProt P47895); experiment: qHTS for Inhibitors of the Aldehyde Dehydrogenase Family (ALDH1A3) Primary screen (AID 2061315); also: potency is read from the fitted curve at half-maximal effect
[6] = target: Aldehyde dehydrogenase 1A1 (Homo sapiens) (UniProt P00352); experiment: qHTS for Inhibitors of the Aldehyde Dehydrogenase Family (ALDH1A1) Confirmatory screens (AID 2061316); also: nearly all actives have a fitted effect of over 65% in size; also: potency is read from the fitted curve at half-maximal effect
[7] = target: Retinaldehyde dehydrogenase 3 (Homo sapiens) (UniProt P47895); experiment: qHTS for Inhibitors of the Aldehyde Dehydrogenase Family (ALDH1A3) Confirmatory screens (AID 2061311); also: nearly all actives have a fitted effect of over 60% in size; also: potency is read from the fitted curve at half-maximal effect
[8] = target: Retinaldehyde dehydrogenase 3 (Homo sapiens) (UniProt P47895); experiment: qHTS for Inhibitors of the Aldehyde Dehydrogenase Family (ALDH1A3) Validation screen (AID 2061312); also: nearly all actives have a fitted effect of over 45% in size
[9] = BET inhibitor-based combinations targeting novel dependencies in MECOM-rearranged (r) AML: AML-194 cell line (AID 2202237; also: potency is read from the fitted curve at half-maximal effect; nearly all actives have a fitted effect of over 40% in size)
Summary of the method: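 A 48 hr incubation preceded viability reading by CellTiter-Glo, with 15 min room-temperature development. Dose series had 11 points; normalization used DMSO and empty wells; AUC was computed and mean-centered per line as Z-AUC.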

Measured: Potency

COc1ccc(CCCN2CCC(COC(c3ccccc3)c3ccccc3)CC2)cc1
not listed: [7] | [8] | [9]
inactive: all other assays above

Cc1cc(=O)oc2c(C=O)c(O)ccc12
active: [7] 12.7 µM | [6] 8.96 µM
inactive: [1] | [2] | [3]

CCN(CC)CCOc1ccc(/C(=C(\Cl)c2ccccc2)c2ccccc2)cc1
active: [9] 23.5 µM
not listed: [7]
inactive: all other assays above

O=S1(=O)N=C(Oc2ccccc2F)c2ccccc21
inactive: [1] | [2] | [3] | [4] | [5]

Cc1ccc(OCCn2c(CCNC(=O)CCc3ccc(N)cc3)nc3ccccc32)cc1
inactive: [1] | [2] | [3] | [4] | [5]

CN1CCN(C2CCN(Cc3ccc(O)c4ncccc34)CC2)CC1
inactive: [1] | [2] | [3] | [4]

COc1ccc(C2Nc3ccccc3C(=O)N2Cc2ccccc2)cc1COc1ccc(C(N)=O)cc1 (centres undefined)
inactive: [3] | [5]
active: [1] 5.62 µM | [2] 2.83 µM | [4] 14.1 µM

O=C1c2ccccc2NC(c2ccc(Br)o2)N1O (centres undefined)
active: [1] 5.04 µM | [2] 10.1 µM | [3] 1.41 µM | [7] 7.12 µM | [6] 1.79 µM

O=C(c1ccccc1)N1CCN(c2nc(-c3ccc(Br)cc3)cs2)CC1
active: [1] 15.8 µM | [2] 15.8 µM
inactive: [3] | [4] | [5]

O=C(Nc1ncc(Cc2ccc(C(F)(F)F)cc2)s1)c1ncc(-c2ccccc2)[nH]1
inactive: [1] | [2] | [3] | [4] | [5]

N=c1c2c(ncn1-c1ccccc1)Oc1ccc3ccccc3c1C2c1ccc2c(c1)OCCO2 (centres undefined)
not listed: [7] | [8] | [9]
inactive: all other assays above

CN(Cc1ncc[nH]1)c1ncnc2ccc(-c3ccc4c(c3)OCO4)cc12
not listed: [7] | [8] | [9]
inactive: all other assays above

Fc1cc(Nc2nc(-c3ccncc3)nc3ccccc23)ccc1N1CCNCC1
inactive: [1] | [2] | [3] | [4] | [5]

O=C1CC(c2ccccc2)Cc2[nH]c(=O)c(-c3nc(-c4ccc(F)cc4)cs3)cc21 (centres undefined)
inactive: [1] | [2] | [3] | [4] | [5]

COc1ccc(CN(Cc2ccccc2)C(=O)c2ccccc2O)cc1
inactive: [1] | [2] | [3] | [4] | [5]

Nc1nnc(-c2cccc3ccccc23)o1
not listed: [4] | [8] | [9]
inactive: all other assays above

Cc1cccc(-n2cnc3cc(C(=O)N4CCC(Br)CC4)ccc32)c1
inactive: [1] | [2] | [3] | [4] | [5]

Cc1ccc(NS(=O)(=O)c2ccc3c(c2)CC(=O)N3)cc1C
inactive: [1] | [2] | [3] | [7] | [5]
active: [6] 1.59 µM

CC(=O)N1CCN(C(=S)Nc2cc(C)ccn2)CC1
inactive: [1] | [2] | [3] | [4] | [5]

CC(C)(C)OC(=O)N1CCN(c2ccc(NCc3ccnc(-c4ccc(C#N)cc4)n3)cc2)CC1
inactive: [4] | [5]
active: [1] 0.504 µM | [2] 0.357 µM | [3] 0.282 µM

CCCCN(C)C(=O)Cn1nc(-c2ccncc2)ccc1=O
inactive: [1] | [2] | [3] | [4] | [5]

CN(Cc1cccs1)c1ncnc2ccc(-c3ccc4cnn(C)c4c3)cc12
not listed: [4] | [8] | [9]
inactive: all other assays above

COc1ccc(-c2nc3ccccc3c(=O)n2Cc2ccc(CNC(=O)CO)cc2)cc1COc1ccc(NC(C)=O)cc1
active: [2] 8.96 µM | [4] 15.9 µM
inactive: [1] | [3]

Cc1cccc(C)c1-n1c(SCC(=O)NCCCCCC(=O)O)nnc1-c1cccc([S+](=O)([O-])N2CCCC2)c1
not listed: [4] | [8] | [9]
inactive: all other assays above

Cc1cccc(C[C@H](C(=O)O)N2C(=O)c3ccc(C(=O)O)cc3C2=O)c1
not listed: [4] | [8] | [9]
inactive: all other assays above

O=C(Nc1ccc(Cl)c(Cl)c1)Nc1nnc(NC2CCNCC2)s1
inactive: [1] | [2] | [3] | [6]
active: [7] 11.3 µM

COc1cccc(OC)c1C1=Nn2c(nnc2-c2ccccc2C)SC1
inactive: [1] | [2] | [3] | [4] | [5]

Cc1cc(C)cc(C(=O)NOCCCCCC(=O)NO)c1
inactive: [1] | [2] | [3] | [4]
active: [5] 6.31 µM

O=C(Nc1ccc2ccccc2c1)Nc1nnc(-c2cccnc2)s1
inactive: [1] | [2] | [3] | [5]
active: [4] 12.7 µM

O=C(O)c1ccc(-n2cccc2/C=C2\SC(=O)N(Cc3ccccc3Cl)C2=O)cc1
active: [2] 7.12 µM | [4] 5.65 µM
inactive: [1] | [3] | [5]
